Test results taken from PubChem BioAssay (NCI).
This is part of a sample that, as a whole, favours compounds with a hit. Of some 79,000 tested, about 15% had one in any assay. Unmarked numbers belong to inactive results. The source made the active and inactive calls. Rule as the data show it: active = growth inhibition above about 70%; inactive = the rest.

How the values were obtained:
[1] = NCI Yeast Anticancer Drug Screen. Data for the rad50 strain (AID 155);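 also: 0% = growth of vehicle-only cultures of the same strain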; settings: S. cerevisiae rad50 strain growth inhibition; at 50.0 µM; active compounds read high
How it was run: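 Compounds were tested on a yeast strain with an engineered DNA damage repair alteration; the reported value is growth inhibition normalised to vehicle treatment.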

[2] = NCI Yeast Anticancer Drug Screen. Data for the mec2-1 strain (AID 157); settings: S. cerevisiae mec2-1 strain, at 50.0 µM, active compounds read high
How it was run: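 Using mec2-1 yeast: add compound, measure growth, express inhibition versus vehicle-treated cultures.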

[3] = NCI Yeast Anticancer Drug Screen. Data for the sgs1 mgt1 strain (AID 161);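 also: 0% = growth of cultures given vehicle only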; settings: S. cerevisiae sgs1 mgt1 strain, at 50.0 µM, active compounds read high
How it was run: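 Compounds are added to genetically altered yeast, and growth is compared with cultures given vehicle alone to give percent inhibition.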

[4] = NCI Yeast Anticancer Drug Screen. Data for the cln2 rad14 strain (AID 165);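 also: 0% = growth equal to vehicle treated cultures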; settings: S. cerevisiae cln2 rad14 strain, at 50.0 µM, active compounds read high
How it was run: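 Yeast strain cln2 rad14, bearing defects in cell cycle control and DNA repair, serves as the test system; values reflect growth inhibition compared with vehicle.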

[5] = NCI Yeast Anticancer Drug Screen. Data for the bub3 strain (AID 167); settings: S. cerevisiae bub3 mutant strain, at 50.0 µM, active compounds read high
How it was run: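 Growth of a checkpoint-deficient yeast mutant is measured after compound exposure. Values represent inhibition relative to vehicle.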

[6] = NCI Yeast Anticancer Drug Screen. Data for the mlh1 rad18 strain (AID 175); settings: S. cerevisiae mlh1 rad18 strain growth inhibition; at 50.0 µM; active compounds read high
How it was run: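 Steps: expose repair-defective yeast to compound; measure growth; express inhibition against vehicle-treated controls.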

Cc1ccc(C(C)C)c(OCC2=NCCN2C)c1
growth inhibition [1]: -7.15%
growth inhibition [2]: -3.15%
growth inhibition [3]: 3.35%
growth inhibition [4]: 0.4%
growth inhibition [5]: -16.1%
growth inhibition [6]: -10.2%

CC(=O)OC[C@H]1O[C@@H](O[C@H]2[C@H](OC(C)=O)C=CO[C@@H]2COC(C)=O)C(OC(C)=O)[C@H]2OC(C)(C)O[C@H]21 (stereo partly specified)
growth inhibition [1]: -9%
growth inhibition [2]: -14.8%
growth inhibition [3]: -18.9%
growth inhibition [4]: 3.5%
growth inhibition [5]: 7.05%
growth inhibition [6]: 4.95%

CC(=O)NNC(=S)/N=C/C(C(=O)Nc1ccc([N+](=O)[O-])cc1)=C(\C)O
growth inhibition [1]: -19.8%
growth inhibition [2]: 4.4%
growth inhibition [3]: -21.9%
growth inhibition [4]: 15.8%
growth inhibition [5]: 6.5%
growth inhibition [6]: -4%

C=C1C(C)C2C(Cc3ccccc3)NC(=O)C23OC(=O)/C=C\CC(=O)CCC(C)C/C=C/C3C1O (stereo unspecified)
growth inhibition [1]: 91.4% (active)
growth inhibition [2]: 93.2% (active)
growth inhibition [3]: 93% (active)
growth inhibition [4]: 90.8% (active)
growth inhibition [5]: 90.8% (active)
growth inhibition [6]: 91.2% (active)

O=[N+]([O-])c1ccc(F)cc1C(F)(F)F
growth inhibition [1]: 19.1%
growth inhibition [2]: -17.4%
growth inhibition [3]: 32.4%
growth inhibition [4]: -10.2%
growth inhibition [5]: 0.2%
growth inhibition [6]: 43.5%

COc1cc(Nc2nc3ccccc3nc2C(=O)O)cc(OC)c1OC
growth inhibition [1]: -26.2%
growth inhibition [2]: -9.45%
growth inhibition [3]: -16.1%
growth inhibition [4]: 2.5%
growth inhibition [5]: 16.9%
growth inhibition [6]: -45.4%

CCN(CC)c1cc(-c2ccccc2)oc(=O)c1Cl
growth inhibition [1]: 25.8%
growth inhibition [2]: -10.3%
growth inhibition [3]: 13.6%
growth inhibition [4]: 9.4%
growth inhibition [5]: 16.5%
growth inhibition [6]: 20.6%

COC1C2CC3C4(CCC5C6(C)CCCC53C(C14)N(C)C6)CC21CCC23C4C=C5C6=C(CCC5(CC42)C3O1)C1(C)CC(C6)CN(C)C1 (stereo unspecified)
growth inhibition [1]: 33.6%
growth inhibition [2]: 9.35%
growth inhibition [3]: 22.9%
growth inhibition [4]: 15.6%
growth inhibition [5]: 18.5%
growth inhibition [6]: 26.6%

O=c1c2ccccc2nc(-c2ccccc2)n1-c1cc(C(F)(F)F)cc(C(F)(F)F)c1
growth inhibition [1]: -20.5%
growth inhibition [2]: -23%
growth inhibition [3]: 7.85%
growth inhibition [4]: 10.8%
growth inhibition [5]: 4%
growth inhibition [6]: 5.95%

CCOC(=O)C(N=Nc1ccccc1)C(=O)c1ccccc1 (stereo unspecified)
growth inhibition [1]: 23.4%
growth inhibition [2]: -2.75%
growth inhibition [3]: 50.7%
growth inhibition [4]: -22.1%
growth inhibition [5]: 38.8%
growth inhibition [6]: 28.5%

Cc1ccc(NC2=N/C(=C/c3ccco3)C(Cl)=N2)cc1
growth inhibition [1]: -21.5%
growth inhibition [2]: -22.1%
growth inhibition [3]: 14.5%
growth inhibition [4]: -1.8%
growth inhibition [5]: 3.8%
growth inhibition [6]: -31.9%

CCOC(=O)C(NC(=O)Cc1ccccc1)C(=O)OCC
growth inhibition [1]: 10.8%
growth inhibition [2]: 10.3%
growth inhibition [3]: -0.75%
growth inhibition [4]: 10.8%
growth inhibition [5]: 14.9%
growth inhibition [6]: -17.9%

O=C(CN1CCN(c2cccc(Cl)c2)CC1)N1CCc2c([nH]c3ccccc23)C1c1cccnc1 (stereo unspecified)
growth inhibition [1]: -15.3%
growth inhibition [2]: -30.8%
growth inhibition [3]: 1.6%
growth inhibition [4]: 6%
growth inhibition [5]: -2.25%
growth inhibition [6]: -16.9%

CCCCOP(=O)(OCCCC)C(c1ccccc1)(c1ccccc1)c1ccccc1
growth inhibition [1]: 48.9%
growth inhibition [2]: 42.5%
growth inhibition [3]: 49.8%
growth inhibition [4]: 42.5%
growth inhibition [5]: 5.9%
growth inhibition [6]: 59.6%

CC1=C2C(=O)O[C@@H](c3ccoc3)[C@]2(C)CCC1
growth inhibition [1]: 15.3%
growth inhibition [2]: -6.8%
growth inhibition [3]: 14.1%
growth inhibition [4]: -8.9%
growth inhibition [5]: 0.35%
growth inhibition [6]: 16.6%

COC(=O)C(/C(=N/NC(=O)c1ccncc1)C(=O)Nc1ccccc1OC)c1nc2ccc(Cl)cc2[nH]c1=O (stereo unspecified)
growth inhibition [1]: 5.8%
growth inhibition [2]: -6%
growth inhibition [3]: -11%
growth inhibition [4]: -38%
growth inhibition [5]: -17.7%
growth inhibition [6]: 11.4%

O=c1[nH]cnc2c1ncn2CCCCc1ccccc1
growth inhibition [1]: 8.4%
growth inhibition [2]: -5.25%
growth inhibition [3]: 8.45%
growth inhibition [4]: 0.9%
growth inhibition [5]: 5.7%
growth inhibition [6]: 14.8%

O=C(CCl)NC(=O)NC1=C(Cl)C(=O)c2ccccc2C1=O
growth inhibition [1]: 98% (active)
growth inhibition [2]: 98.6% (active)
growth inhibition [3]: 98.3% (active)
growth inhibition [4]: 97.7% (active)
growth inhibition [5]: 98.3% (active)
growth inhibition [6]: 97.7% (active)

CN(C)c1ccc(C(=O)C2N=NCC2c2ccccc2)cc1 (stereo unspecified)
growth inhibition [1]: 10.3%
growth inhibition [2]: -1.3%
growth inhibition [3]: 13%
growth inhibition [4]: 7.3%
growth inhibition [5]: 12.8%
growth inhibition [6]: 17.2%

O=C(O)CCC(=O)Nc1ccccc1C(=O)O
growth inhibition [1]: -1.15%
growth inhibition [2]: 11.8%
growth inhibition [3]: -8.15%
growth inhibition [4]: 0.15%
growth inhibition [5]: 5.6%
growth inhibition [6]: -4.5%

CCO/C=N/n1c(C(=O)NCCCOC)nc2ccccc2c1=O
growth inhibition [1]: -6.25%
growth inhibition [2]: -20.3%
growth inhibition [3]: 7.4%
growth inhibition [4]: -5.6%
growth inhibition [5]: 4.9%
growth inhibition [6]: 1.75%

CC1CC(=O)NC(=O)C1
growth inhibition [1]: -7.25%
growth inhibition [2]: -4.1%
growth inhibition [3]: -18.8%
growth inhibition [4]: -13%
growth inhibition [5]: 6.3%
growth inhibition [6]: -22.7%

COc1ccc(-c2cc(O)cc(C)c2N)c(OC)c1OC
growth inhibition [1]: 17.1%
growth inhibition [2]: 14.6%
growth inhibition [3]: 17.4%
growth inhibition [4]: 7.9%
growth inhibition [5]: -3.45%
growth inhibition [6]: 17.4%

C[C@H]1C(=O)c2c(cc(O)c(C3OC(CO)C(O)C(O)C3O)c2O)OC1c1ccc(O)c(O)c1 (stereo partly specified)
growth inhibition [1]: 2.65%
growth inhibition [2]: -18.6%
growth inhibition [3]: -16.8%
growth inhibition [4]: 8.45%
growth inhibition [5]: -0.25%
growth inhibition [6]: 12.6%

O=[N+]([O-])c1ncc(N(CCO)CCO)s1
growth inhibition [1]: 19.2%
growth inhibition [2]: -22.6%
growth inhibition [3]: 17.6%
growth inhibition [4]: 3.65%
growth inhibition [5]: -18.2%
growth inhibition [6]: -22.3%

C/C=C\C(=O)OC1CCC(C2CCCCC2)CC1 (stereo unspecified)
growth inhibition [1]: 25.3%
growth inhibition [2]: 9.3%
growth inhibition [3]: 14.8%
growth inhibition [4]: 1.25%
growth inhibition [5]: 56.6%
growth inhibition [6]: -2.15%

COc1ccc(OC)c(CCCCC(N)=O)c1
growth inhibition [1]: -19.8%
growth inhibition [2]: -8.2%
growth inhibition [3]: 7.3%
growth inhibition [4]: 1.4%
growth inhibition [5]: 0.5%
growth inhibition [6]: -9.55%

c1ccc2c[n+]3cc4ccccc4cc3cc2c1
growth inhibition [1]: 30.9%
growth inhibition [2]: 23.4%
growth inhibition [3]: 53.7%
growth inhibition [4]: 31.3%
growth inhibition [5]: 33%
growth inhibition [6]: 56.1%

Cc1cc[n+](C2=C([O-])C3=C(C(=O)C2=O)C2c4ccccc4C3c3ccccc32)c(C)c1
growth inhibition [1]: 98.5% (active)
growth inhibition [2]: 98.7% (active)
growth inhibition [3]: 98.8% (active)
growth inhibition [4]: 98.3% (active)
growth inhibition [5]: 90.2% (active)
growth inhibition [6]: 97.5% (active)

NC(=O)c1cc(OCc2ccccc2)nc2nc(Cl)nc(N)c12
growth inhibition [1]: -5.05%
growth inhibition [2]: 14.6%
growth inhibition [3]: 3.35%
growth inhibition [4]: -15.8%
growth inhibition [5]: -0.8%
growth inhibition [6]: 5.05%

O=C(c1ccccc1)c1c[nH]c(=O)[nH]c1=O
growth inhibition [1]: -17.1%
growth inhibition [2]: 10.2%
growth inhibition [3]: -3%
growth inhibition [4]: -3.2%
growth inhibition [5]: 0.4%
growth inhibition [6]: -26.9%

Cc1ccccc1C(=O)N1CCOCC1
growth inhibition [1]: -10.9%
growth inhibition [2]: 3.7%
growth inhibition [3]: -0.1%
growth inhibition [4]: -13.4%
growth inhibition [5]: 16.1%
growth inhibition [6]: 21.4%

O=C1c2ccccc2C(=O)C1(c1ccccn1)[N+](=O)[O-]
growth inhibition [1]: 5.55%
growth inhibition [2]: 1.45%
growth inhibition [3]: -0.2%
growth inhibition [4]: 2%
growth inhibition [5]: 13.6%
growth inhibition [6]: 3.95%

CCn1c(=O)c2c3ccc(O)cc3[nH]c2c2ccc(O)cc21
growth inhibition [1]: -63.7%
growth inhibition [2]: -74.6%
growth inhibition [3]: -4.8%
growth inhibition [4]: -14.6%
growth inhibition [5]: -23.8%
growth inhibition [6]: -43.5%

CCC(C)CCC(N)C(=O)O (stereo unspecified)
growth inhibition [1]: 2.3%
growth inhibition [2]: 11.4%
growth inhibition [3]: -3.95%
growth inhibition [4]: -0.1%
growth inhibition [5]: 2%
growth inhibition [6]: 1.75%

CN(C)NC(=S)NC12CC3CC(CC(C3)C1)C2
growth inhibition [1]: -15.3%
growth inhibition [2]: -5.25%
growth inhibition [3]: -10.2%
growth inhibition [4]: -18.9%
growth inhibition [5]: -2.8%
growth inhibition [6]: 11.8%

CN(Cc1cnc2nc(N)nc(N)c2n1)c1ccc(C(=O)NC(CCC(=O)OCc2cc3c(cc2Cl)OCO3)C(=O)OCc2cc3c(cc2Cl)OCO3)cc1 (stereo unspecified)
growth inhibition [1]: 16.9%
growth inhibition [2]: 58.3%
growth inhibition [3]: 42%
growth inhibition [4]: 44.6%
growth inhibition [5]: -8.6%
growth inhibition [6]: 46.2%

OCC(O)COc1ccccc1F (stereo unspecified)
growth inhibition [1]: 11.5%
growth inhibition [2]: -6.35%
growth inhibition [3]: -11.2%
growth inhibition [4]: -13.2%
growth inhibition [5]: -7.5%
growth inhibition [6]: 10.8%

CCOC(=O)c1ccc(NCCCNc2ccc(C(=O)OCC)cc2)cc1
growth inhibition [1]: -8.05%
growth inhibition [2]: 13.8%
growth inhibition [3]: 1.45%
growth inhibition [4]: 0.35%
growth inhibition [5]: 4.7%
growth inhibition [6]: 9.5%

O=[N+]([O-])c1cccc(-c2oc(C=Nc3ccccc3)c([N+](=O)[O-])c2-c2cccc([N+](=O)[O-])c2)c1
growth inhibition [1]: -5%
growth inhibition [2]: -0.8%
growth inhibition [3]: 9.45%
growth inhibition [4]: 14.4%
growth inhibition [5]: 17.6%
growth inhibition [6]: 19.6%

O=C(O)Cc1ccc2ccccc2c1
growth inhibition [1]: 6.3%
growth inhibition [2]: 13.2%
growth inhibition [3]: 20.6%
growth inhibition [4]: 3.6%
growth inhibition [5]: 0.45%
growth inhibition [6]: 48%
